The results in this text go back to PubChem BioAssay (NCI).

SMILES strings stand for the structures. About 79,000 compounds went through this panel and 15% of them were active in at least one assay; those are over-represented in the sample as a whole. Values without a mark were called inactive. Active and inactive are the calls of the source. No stated cut-off is given here; in the data, active means growth inhibition above about 70%; inactive means the rest.

The nature of assay [1]: NCI Yeast Anticancer Drug Screen. Data for the rad50 strain (AID 155).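 Further: 0% = growth of vehicle-only cultures of the same strain.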 Particulars: S. cerevisiae rad50 strain growth inhibition; at 50.0 µM; stronger effect = higher value. The method in brief: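 Vehicle-treated cultures provide the reference for the growth inhibition reported for compound-exposed, repair-deficient yeast.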
Assay [2] is described as follows: NCI Yeast Anticancer Drug Screen. Data for the mec2-1 strain (AID 157). Particulars: S. cerevisiae mec2-1 strain, at 50.0 µM, stronger effect = higher value. An outline of the steps: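 Mutant yeast (mec2-1) grown with compound; growth inhibition relative to vehicle control reported.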
The nature of assay [3]: NCI Yeast Anticancer Drug Screen. Data for the sgs1 mgt1 strain (AID 161).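 Further: 0% = growth of cultures given vehicle only.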 Particulars: S. cerevisiae sgs1 mgt1 strain, at 50.0 µM, stronger effect = higher value. The method in brief: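 This yeast growth screen uses a strain with defined DNA-repair lesions; compound-treated growth is compared with vehicle-treated growth.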
Assay [4] in a line: NCI Yeast Anticancer Drug Screen. Data for the cln2 rad14 strain (AID 165).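 Further: 0% = growth equal to vehicle treated cultures.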 Particulars: S. cerevisiae cln2 rad14 strain, at 50.0 µM, stronger effect = higher value. An outline of the steps:
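Readout is yeast growth inhibition versus vehicle-treated controls, using a strain with cln2 and rad14 alterations exposed to compound.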

Assay [5] in a line: NCI Yeast Anticancer Drug Screen. Data for the bub3 strain (AID 167). Conditions: S. cerevisiae bub3 mutant strain, at 50.0 µM, stronger effect = higher value. The method in brief: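 Mutant yeast screening strain plus compound; vehicle-treated cultures serve as the 0% inhibition reference.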
A short description of assay [6]: NCI Yeast Anticancer Drug Screen. Data for the mlh1 rad18 strain (AID 175). Conditions: S. cerevisiae mlh1 rad18 strain growth inhibition; at 50.0 µM; stronger effect = higher value. An outline of the steps: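 Genetically defined yeast (DNA repair-deficient) exposed to compounds; growth inhibition determined relative to vehicle.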

For `CC(=O)OCCn1c2ccccc2nc2cc3c(cc21)c(Cl)c(=O)c1ccccc13`, the growth inhibition was 29.6% in assay [1]; 14.3% in assay [2]; 21.1% in assay [3]; 25.6% in assay [4]; -1.6% in assay [5]; 13.4% in assay [6].
On to `CCCCCCCCCCCCCCCCSCCOC(=O)C1C2CCC(O2)C1C(=O)O` (stereo not given), for which the growth inhibition in assay [1] is 55.9%; in assay [2], -18.4%; in assay [3], 10.4%; in assay [4] it was 13.9%; in assay [5], 30.2%; in assay [6], 37.6%.
For `CCOc1c(CNC(=O)CCl)cc(N)cc1CNC(=O)CCl`, the growth inhibition is 6.45% in assay [1]; 3.4% in assay [2]; -14% in assay [3]; 10.8% in assay [4]; 2.1% in assay [5]; -10.3% in assay [6].
For `Cc1ccc(C2(O)CC(c3ccc([N+](=O)[O-])o3)=NN2C(=O)COc2ccccc2Cl)cc1` (stereo not given), the growth inhibition in assay [1] is 46.1%; in assay [2] it was -15.2%; in assay [3], -0.45%; in assay [4] it was 0.15%; in assay [5], -1.9%; in assay [6] it was -6.45%.
For `O=C1CCC(C(=O)O)N1` (stereo not given), the growth inhibition in assay [1] was -9.2%; in assay [2] it was 4.7%; in assay [3], -20.9%; in assay [4], 1.15%; in assay [5], 7.7%; in assay [6], -7.8%.
With `O=C1C=CC(=NCl)C=C1`, the growth inhibition was -18.6% in assay [1]; -24.9% in assay [2]; 4.35% in assay [3]; -21.9% in assay [4]; 1.15% in assay [5]; 10.6% in assay [6].
Consider `CSc1nc(=O)cc(N)n1C`, for which the growth inhibition in assay [1] was 1.65%; in assay [2], -1.55%; in assay [3], 9.55%; in assay [4] it was -23.7%; in assay [5], -7.2%; in assay [6], 7.9%.
With `Cc1ncc([N+](=O)[O-])n1Cc1nncs1`, the growth inhibition is -9.35% in assay [1]; -11.4% in assay [2]; -7.95% in assay [3]; -31.9% in assay [4]; -19.3% in assay [5]; -14.2% in assay [6].
As for `O=C(O)/C(Br)=C(\Br)c1ccccc1`, the growth inhibition in assay [1] was 23.9%; in assay [2] it was 15.8%; in assay [3], 14.6%; in assay [4], 14.4%; in assay [5], 1.55%; in assay [6], 12.5%.
As for `O=CC(=C\c1cccs1)/C(C=O)=C\c1cccs1`, the growth inhibition in assay [1] was 99.3% (active); in assay [2], 99.5% (active); in assay [3] it was 99.5% (active); in assay [4] it was 99.1% (active); in assay [5], 99.4% (active); in assay [6] it was 88.5% (active).
Regarding `CC(C)(C)c1cc(-c2c3nc(c(-c4cc(C(C)(C)C)cc(C(C)(C)C)c4)c4ccc([nH]4)c(-c4cc(C(C)(C)C)cc(C(C)(C)C)c4)c4nc(c(-c5cc(C(C)(C)C)cc(C(C)(C)C)c5)c5ccc2[nH]5)C=C4)C=C3)cc(C(C)(C)C)c1`, the growth inhibition is 19.8% in assay [1]; 15.4% in assay [2]; 24.2% in assay [3]; 23.3% in assay [4]; 2.6% in assay [5]; 31.2% in assay [6].
For `O=C1NCC(c2ccccc2)(c2ccccc2)O1`, the growth inhibition in assay [1] was 26.9%; in assay [2], 11.3%; in assay [3] it was 10.3%; in assay [4] it was 11.8%; in assay [5] it was 4.45%; in assay [6], 19.4%.
On to `N#CC1(c2ccc(Cl)cc2)CCC1`, for which the growth inhibition was 11.7% in assay [1]; 6.15% in assay [2]; 19.8% in assay [3]; 19.9% in assay [4]; 27.5% in assay [5]; 8.6% in assay [6].
Consider `Nc1ccc(N)c(N)c1`, for which the growth inhibition in assay [1] is 26.3%; in assay [2] it was 53.1%; in assay [3], 31.4%; in assay [4] it was -31.2%; in assay [5], -4.9%; in assay [6], 6.8%.
Consider `O=C(Nc1ccc(Cl)c(Cl)c1)c1ccc(Cl)cc1`, for which the growth inhibition was 2% in assay [1]; 11.3% in assay [2]; 7.65% in assay [3]; 8.2% in assay [4]; 19.1% in assay [5]; 13% in assay [6].
As for `CC1ON2CCCC2[C@H]1C(=O)N1C2CC3CCC2(CS1(=O)=O)C3(C)C` (stereo not given in full), the growth inhibition in assay [1] is -4.35%; in assay [2] it was 2.9%; in assay [3] it was -28.6%; in assay [4] it was -0.35%; in assay [5], 19.4%; in assay [6], -36.7%.
In the case of `Cc1ccc(C(=O)C[N+]2(C)CCOCC2)cc1`, the growth inhibition in assay [1] was 15.8%; in assay [2], -7.5%; in assay [3], 16.6%; in assay [4], -21.9%; in assay [5], 8.4%; in assay [6], 20.4%.
In the case of `c1ccc(-n2cccc2)cc1`, the growth inhibition in assay [1] is 7.4%; in assay [2] it was 7.05%; in assay [3] it was 9.25%; in assay [4], -30%; in assay [5], -3.7%; in assay [6] it was -11.6%.
For the molecule `Cc1cccc(CC(N)C(=O)O)c1` (stereo not given), the growth inhibition in assay [1] is -5.15%; in assay [2], 5.1%; in assay [3], -6.95%; in assay [4], -3.3%; in assay [5] it was 4%; in assay [6], -9.8%.
For the molecule `COC1CC(NC(C)=O)C(OC(C)=O)C(C)O1` (stereo not given), the growth inhibition in assay [1] was -1.5%; in assay [2] it was -9.6%; in assay [3] it was -5.65%; in assay [4], -29.2%; in assay [5], -7.55%; in assay [6] it was -1.4%.
